Growth inhibition data for eight molecules are collected here from PubChem BioAssay (NCI).

About 79,000 compounds went through this panel and 15% of them were active in at least one assay; those are over-represented in the sample as a whole. Values without a mark were called inactive. The source made the active and inactive calls. Cut-off read from the data, not from the text of the source: active = growth inhibition above about 70%; inactive = the rest.

This assay in a line: NCI Yeast Anticancer Drug Screen. Data for the rad18 strain (AID 177). As to conditions: S. cerevisiae rad18 mutant growth inhibition, hits give high values. How it is done: Growth inhibition of yeast strains with defined genetic alterations is measured as a screen for potential anti-cancer activity. Selected strains with alterations in DNA damage repair or cell cycle control were exposed to compounds and growth inhibition was measured relative to vehicle treated controls. The strain used in this assay is rad18

In the case of `CCCCCCCCCCCCOCCOCCOCC(N)=O`, the growth inhibition reads like this: (at 1.2 µM) -18%; (at 3.7 µM) -31%; (at 11.0 µM) -18%; (at 33.0 µM) 97% (active); (at 100.0 µM) 95% (active).

`Cc1cc(OCc2nc(N)nc(N)c2-c2ccc(Cl)c(Cl)c2)ccc1[N+](=O)[O-]`: the growth inhibition (at 1.2 µM) was -3%; the growth inhibition (at 3.7 µM) is -4%; the growth inhibition (at 11.0 µM) is -8%; the growth inhibition (at 33.0 µM) is -15%; the growth inhibition (at 100.0 µM) is -23%.

For the molecule `CCCCCCCCCCCCCCCCCCNC(=S)/N=C/c1c(O)c2ccccc2[nH]c1=O`, the growth inhibition is, setting by setting: (at 1.2 µM) 2%; (at 3.7 µM) 4%; (at 11.0 µM) 6%; (at 33.0 µM) 22%; (at 100.0 µM) 25%.

On to `CCC[CH2][Sn]([CH2]CCC)([CH2]CCC)/[C](=C/[Si](C)(C)c1ccccc1)c1ccc2c(c1)OCO2`, for which the growth inhibition was 25% (at 1.2 µM); 82% (active) (at 3.7 µM); 92% (active) (at 11.0 µM); 86% (active) (at 33.0 µM); 88% (active) (at 100.0 µM).

Turning to `Oc1c2c(c(O)c3ccccc13)C1(N=N2)c2ccccc2Oc2ccccc21`, the growth inhibition (at 1.2 µM) was 18%; the growth inhibition (at 3.7 µM) is 74% (active); the growth inhibition (at 11.0 µM) was 98% (active); the growth inhibition (at 33.0 µM) was 96% (active); the growth inhibition (at 100.0 µM) is 92% (active).

In the case of `Cc1ccc(NC(=O)CCC(=O)C(C)C(=O)c2ccccc2)c(C)c1` (stereo not given), the growth inhibition was -1% (at 1.2 µM); -1% (at 3.7 µM); -1% (at 11.0 µM); -3% (at 33.0 µM); -1% (at 100.0 µM).

With `O=C1C2=C(c3ccccc31)C(c1ccccc1)N1C(=O)CSC1=N2` (stereo not given), the growth inhibition was -1% (at 1.2 µM); 10% (at 3.7 µM); 14% (at 11.0 µM); 31% (at 33.0 µM); 72% (active) (at 100.0 µM).

For the molecule `c1cc(-c2sc(-c3ccncc3)c(-c3ccncc3)c2-c2ccncc2)ccn1`, the growth inhibition (at 1.2 µM) is 10%; the growth inhibition (at 3.7 µM) is -1%; the growth inhibition (at 11.0 µM) is 6%; the growth inhibition (at 33.0 µM) was 23%; the growth inhibition (at 100.0 µM) is 86% (active).
